# TRHR enhancer-1: allosterically enhances the human TRH receptor | P34981 | TRHR cells, fluo-8 calcium fluorescence, EC20 TRH enhancement | enhancement, % at 2 µM | 360,000 tested, 0.66% active; in the data active = enhancement above about 30%; note: 0% is about no effect
#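 Enhancer read-out: after compound pinning and an initial kinetic agonist-mode read, an EC20 of TRH (10 nM final) was injected and fluo-8 calcium signal (Ex 480/Em 530) followed at 1 s/cycle for 100 cycles in TRHR-expressing cells.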
# D1 agonist: human D1 receptor agonism | activation, % at 2 µM | 360,000 tested, 1% active | HEK293 T-REx D1 cells, calcium flux, agonist mode; note: 0% is about no effect
# Target sequence (P21728 whole entry, looked up): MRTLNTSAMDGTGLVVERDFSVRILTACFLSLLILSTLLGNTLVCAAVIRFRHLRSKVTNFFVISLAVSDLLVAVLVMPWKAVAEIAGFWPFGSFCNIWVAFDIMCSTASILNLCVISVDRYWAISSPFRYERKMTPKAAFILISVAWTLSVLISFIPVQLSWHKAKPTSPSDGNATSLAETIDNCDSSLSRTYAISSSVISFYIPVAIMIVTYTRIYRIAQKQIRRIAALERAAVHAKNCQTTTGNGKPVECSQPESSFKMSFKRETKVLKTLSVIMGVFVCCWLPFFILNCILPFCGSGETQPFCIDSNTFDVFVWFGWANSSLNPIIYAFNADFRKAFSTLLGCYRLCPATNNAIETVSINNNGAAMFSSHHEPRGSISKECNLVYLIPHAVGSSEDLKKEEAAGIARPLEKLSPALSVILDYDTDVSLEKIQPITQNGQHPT
#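 Inducible HEK293 T-REx D1 cells, force-coupled to calcium signalling, were plated at 4000 cells/well with tetracycline and held overnight at 30 C. After no-wash calcium dye loading, compound-evoked calcium rise over 180 s flagged agonists.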
# D1 potentiator: enhances dopamine response at the human D1 receptor; P21728; HEK293 TREx D1 cells, calcium flux, dopamine EC20 potentiation; 360,000 tested, 0.036% active; potentiation, % at 10 µM; in the data active = potentiation above about 30%; note: 0% is about no effect
# D1 antagonist: human D1 dopamine receptor antagonism. 360,000 tested, 3.2% active. HEK293 TREx D1 cells, calcium flux, dopamine EC80; active compounds read low. activity change, negative = inhibition, % at 10 µM; in the data active = activity change below about -30%; note: % is set by controls: 0 for no effect and ±100 for the full control effect
#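 HEK293 T-REx cells expressing inducible, force-coupled D1 receptor; no-wash Ca dye, 30–90 min RT. Cmpd → 180 s read at 1 Hz → EC80 DA → 180 s read.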
# TRHR agonist-1: TRH receptor (human) agonism | 360,000 tested, 0.18% active | AID 493084 | TRHR cells, calcium flux fluo-8, FDSS agonist mode | activation, % at 2 µM | P34981; note: 0% is about no effect
#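 Steps: seed TRHR cells overnight; add fluo-8 no-wash Ca dye, RT 30 min–1.5 h; record 10 s baseline; pin-transfer compounds; monitor fluorescence 1 cycle/s for the agonist window. Calcium increases flag candidate agonists.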
# TRHR enhancer-2: human TRH receptor allosteric enhancement confirmation; TRH receptor cell assay, enhancer confirmation qHTS; AID 493076; shares compounds with TRHR enhancer-1; 970 tested, under 10 active; activity change, negative = inhibition, % at 46.1 µM; active = well fitted curve in the direction sought with a large enough effect; inconclusive = small, poorly fitted or top-dose-only effect, or another doubt; inactive = no such curve, though single readings can be large; an effect the other way counts as inactive or inconclusive;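 note: compound effect scored on response to added TRH at EC20 of 10 nM; 0% is about no effect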
# TRHR agonist-2: confirmation of human TRH receptor agonists; shares compounds with TRHR enhancer-1; TRHR-expressing cells, agonist activation read-out; Potency, µM (series often up to 46.1 µM), for the others: top-dose activation, usual class: activators; 970 tested, 8% active; AID 493078; active = well fitted curve in the direction sought with a large enough effect; inconclusive = small, poorly fitted or top-dose-only effect, or another doubt; inactive = no such curve, though single readings can be large; an effect the other way counts as inactive or inconclusive; note: potency is the fitted concentration of half-maximal effect; 0% is about no effect; nearly all actives have a fitted effect of over 75% in size
# * marks the source's active call; other numbers are inactive results; ? = inconclusive; / = no result given. Compounds with a hit are over-represented: about 4.7% of the library has one in this group of screens. Cut-off read from the data, not from the text of the source, unless noted: active = activation above about 30%; inactive = the rest.
SMILES,TRHR enhancer-1,D1 agonist,D1 potentiator,D1 antagonist,TRHR agonist-1,TRHR enhancer-2,TRHR agonist-2
Cc1ccc(-n2ncc(C(=O)NCc3ccco3)c2C2CCN(C(=O)OC(C)(C)C)CC2)c(C)c1,-4,0,-3,6,1,/,/
COc1ccc(NC(=O)c2sc3nc(-c4ccc(OC)cc4)cc(C(F)(F)F)c3c2N)cc1,9,11,-1,-9,4,/,/
CCOCCCNC(=O)c1cc(Sc2ccc(F)cc2)nc2ccccc12,49*,4,-4,4,0,-7,3%
CN1CCC(N(CCc2ccccc2)C(=O)CCC(=O)O)CC1,2,3,5,-32*,1,/,/
CC(=Nc1cccc(O)c1)c1sc2ccccc2c1O,14,68*,-7,-28,29,-2,?
O=C(Cn1nnc2ccccc21)C1CC1,47*,4,-5,7,0,-3,-1%
Cc1cc2c(s1)c1cnn(Cc3cc(F)ccc3C)c(=O)c1n2C,-4,2,6,23,0,/,/
O=C1CC(c2ccccc2)CC(O)=C1C=NC1CCCCC1 (configuration not stated),-1,2,-3,-3,0,/,/
Cc1cc(C)c(C#N)c(SCc2ccccc2[N+](=O)[O-])n1,4,3,-11,-8,0,/,/
COc1ccc(C(=O)NCCCn2ccnc2)cc1,17,2,4,3,0,/,/
CCNc1nc(NCC)n2c(SCC(=O)Nc3ccc(C)c(C)c3)nnc2n1,45*,7,3,3,0,14,4%
CC(C)N=C(NC#N)SCc1ccc(Br)cc1,3,2,-3,-4,-1,/,/
O=C(Nc1cccc(S(=O)(=O)N2CCCC2)c1)c1cccc(S(=O)(=O)N2CCOCC2)c1,-5,1,-2,-1,29,4,2%
CC(C)C[C@H](N)c1nnc(SCc2ccc(Cl)cc2Cl)o1,30,27,0,-11,-2,/,/
CCOC(=O)C1=C(O)/C(=C/c2cc(OC)c(O)c(OC)c2)SC1=Nc1ccc(OC)cc1,8,17,-14,-64*,27,-1,?
O=C(NCc1ccc2c(c1)OCO2)c1cccc(S(=O)(=O)N2CCCCC2)c1,-17,2,-4,-16,44*,-9,2%
O=C(CSc1ccc(Br)cc1)N1CCN(C(=O)c2ccco2)CC1,60*,3,-5,-26,-1,-3,0%
CN(C)c1ccc(/C=C2/NC(=O)NC2=O)cc1,-6,3,-2,25,0,/,/
O=S(=O)(NCc1ccccc1F)NCc1ccccc1F,58*,-1,-7,-25,-1,-6,0%
COc1ccc(CC(=O)Nc2cc(-c3cn4cccnc4n3)ccc2OC)cc1,-2,0,-4,-2,0,/,/
CC(C)(C)c1ccc(OCCC(=O)Nc2cccc(S(=O)(=O)N3CCOCC3)c2)cc1,44*,30,-3,-7,1,5,0%
COc1ccc2nc3ccccc3nc2c1,49*,-1,4,-14,1,-1,2%
COc1ccc2[nH]c(O)c(N=NC(=N)N)c2c1,62*,1,-4,9,1,2,-1%
Cn1nnnc1Sc1ncnc2scc(-c3cnc(N)nc3)c12,7,1,-7,15,2,/,/
C#CCN(C)CC/C=C1\c2ccccc2CSc2ccccc21,-3,3,-23,-2,74*,-6,1%
O=C(NCc1ccccc1)c1ccc(CSc2nc3cccnc3n2Cc2cccc(F)c2)cc1,10,8,-3,-5,1,/,/
